Screens as filed in PubChem BioAssay.
This is a sample that favours compounds with a hit; in the whole collection about 3.8% have one here.
697 NFkB inh – inhibitors of the PMA/ionomycin-induced NF-kB reporter in 697 B cells | 697 B-cell NF-kB luciferase reporter, 16 h | inhibition, % at 4 µM | 0.33% of 330,000 active; in the data active = inhibition above about 35%
Jurkat NFkB inh – inhibitors of the PMA/ionomycin-induced NF-kB reporter in Jurkat cells; 0.53% of 330,000 active; PMA/ionomycin-induced NF-kB luciferase reporter, luminescence; AID 435003; inhibition, % at 4 µM; in the data active = inhibition above about 50%
Beta cell apopt – beta cell apoptosis inhibition | INS-1E cytokine-induced death, ATP luminescence, 48 h; percent of positive-control rescue, neutral wells zero | AID 435005 | 0.8% of 300,000 active | protection from apoptosis, % (concentration not given with the values);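 active = Every replicate reaches about 75%, or at least half do and their mean reaches it too, limit read from the data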;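 note: 0% = cytokine-treated negative control wells and 100% = positive control rescue; higher means more ATP so stronger rescue from cytokine killing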
Mdm2 MdmX PPI – disrupts the human Mdm2-MdmX interaction | O15151+Q00987 | 3% of 330,000 active | AID 485346 | SaOS-2 split-luciferase Mdm2/MdmX complementation, luminescence | inhibition, % at 8 µM;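 active = inhibition of at least 50% at 8 µM in the primary screen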
NTR1 agonist – NTR1 (human) agonism. P30989. activation, % at 20 µM. 0.17% of 330,000 active. NTR1-U2OS beta-arrestin-GFP spot imaging, agonist mode. AID 493036;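 active = activation at or above 40% of the spot to cytoplasm intensity ratio, with at least 20 cells analyzed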;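 note: 0% = DMSO without peptide and 100% = 100 nM NTR1 peptide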
Target sequence (P30989 whole entry, looked up): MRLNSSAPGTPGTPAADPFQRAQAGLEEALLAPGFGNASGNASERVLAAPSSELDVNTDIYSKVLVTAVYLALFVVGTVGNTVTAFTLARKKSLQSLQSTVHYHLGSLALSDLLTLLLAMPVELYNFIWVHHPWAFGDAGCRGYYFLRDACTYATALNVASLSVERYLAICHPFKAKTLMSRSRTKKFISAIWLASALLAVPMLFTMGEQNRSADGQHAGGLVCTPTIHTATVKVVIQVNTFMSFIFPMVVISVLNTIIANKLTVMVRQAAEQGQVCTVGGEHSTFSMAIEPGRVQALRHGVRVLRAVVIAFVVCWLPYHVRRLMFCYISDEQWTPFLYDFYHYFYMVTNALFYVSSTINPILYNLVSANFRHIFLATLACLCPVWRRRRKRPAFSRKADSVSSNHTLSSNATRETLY
A1 inh – inhibitors of the anti-apoptotic protein A1, read as caspase activation | MEF A1-2A-BIM cells, Caspase-Glo 3/7 luminescence, 3 h; percent of clofoctol response, vehicle zero | caspase activation, % (no concentration beside the values) | 0.066% of 330,000 active | AID 2462;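 active = over half of replicate activation scores above 10%, or exactly half above 10 with the replicate mean above 10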
Mdm2-MdmX conf – confirmation of human Mdm2/MdmX interaction inhibitors; shares compounds with Mdm2 MdmX PPI; Mdm2-MdmX binding, luminescent assay; 55% of 10,000 active; inhibition, % at 8 µM; in the data active = inhibition above about 40%
FLuc counter – full-length luciferase inhibition in Mdm2/MdmX counter-screen. inhibition, % at 8 µM. shares compounds with Mdm2 MdmX PPI. 77% of 6,200 active. SaOS-2 full-length luciferase counterscreen, luminescence;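 active = mean inhibition at 8 µM reaching about 37%, which flags the compound as non-specific, limit read from the data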;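 note: p53-null SaOS-2 cells with luciferase driven by a doxycycline-inducible promoter; compound on cells about two nights before reading with doxycycline added after day one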
Active calls of the source: *; nt = no result given.

SMILES | 697 NFkB inh | Jurkat NFkB inh | Beta cell apopt | Mdm2 MdmX PPI | NTR1 agonist | A1 inh | Mdm2-MdmX conf | FLuc counter
CCN(CC)C(=O)c1ccc(Oc2ccc([N+](=O)[O-])cc2Cl)cc1 | 13 | 16 | 4 | 21 | 2 | 0 | nt | nt
Cc1cc(F)ccc1S(=O)(=O)N(CC(=O)N1CCOCC1)CC(=O)N1CCOCC1 | 23 | 7 | 0 | 16 | 0 | 0 | nt | nt
CC(=O)Nc1ccc(/C(C)=N/Nc2nc(Nc3cccc4ccccc34)nc(N3CCOCC3)n2)cc1 | 29 | -7 | 68 | 54* | 2 | 1 | 28 | nt
CCc1ccc2c(Cl)c(C(=O)N/N=C/c3c[nH]c4ccccc34)sc2c1 | -20 | 13 | nt | 46 | 31 | 0 | nt | nt
O=C(Cc1ccc(Cl)cc1)NCCc1c[nH]c2ccccc12 | nt | nt | -3 | nt | nt | 1 | nt | nt
COC(=O)C1=C(N)Oc2cc(N(C)C)ccc2C1c1ccccc1OC (centres undefined) | -101 | 37 | nt | 61* | 2 | 0 | 40* | 42*
COc1ccc(C)cc1NC(=O)C1CCN(S(=O)(=O)c2ccc3c(c2)C(C)(C)C(=O)N3C)CC1 | 4 | 4 | 4 | 16 | -1 | -1 | nt | nt
O=C(COC(=O)c1ccc[n+]([O-])c1)Nc1ccc([N+](=O)[O-])cc1Cl | 16 | -4 | 1 | 21 | -2 | 1 | nt | nt
COC(=O)c1cc(S(=O)(=O)C(C)C)c(S(C)=O)s1 (centres undefined) | 26 | 20 | -34 | 51* | -1 | 0 | 36 | 39*
COc1cccc(/C=N/Nc2nc3ccccc3[nH]2)c1O | -180 | -73 | 94* | 61* | 4 | -4 | 40* | 61*
O=[N+]([O-])c1ccc(Sc2cccc3cccnc23)c2cccnc12 | -13 | 13 | 56 | 65* | 5 | 0 | 56* | 50*
COc1ccc(/C(C)=N/NC(=O)c2cccc(S(=O)(=O)N3CCCC3)c2)c(O)c1 | 4 | 36 | 109* | 67* | 1 | 1 | 81* | 34
Clc1nc(-c2ccccn2)nc2scc(-c3ccccc3)c12 | -202 | -74 | 51 | 57* | 18 | 0 | 37 | nt
CC1CCN(CCNC(=O)c2ccc3c(=O)n(Cc4ccc(Cl)cc4)c(=S)[nH]c3c2)CC1 | -2 | -3 | 3 | 97* | 29 | 0 | 31 | nt
CCCN(CCC)CCCNC(=S)Nc1ccc2nc(N3CCCC3)cc(C)c2c1 | -15 | 2 | 12 | 78* | -1 | 1 | 45* | 63*
Cc1nc(N2CCN(C(=O)c3ccco3)CC2)nc2c1C(=O)CCC2 | -59 | -72 | 0 | -44 | -1 | 1 | nt | nt
CN(C)CCCN(C(=O)CCS(=O)(=O)c1ccccc1)c1nc2cc3c(cc2s1)OCO3 | 16 | 28 | -17 | 66* | 27 | 2 | 61* | 56*
CC[C@]12c3[nH]c4ccc(Cl)cc4c3CCN1C(=O)[C@@H](CC(=O)NC/C=C(\C)CCC=C(C)C)C[C@@H]2C(=O)N1CCN(C(=O)C2CC2)CC1 | 8 | nt | nt | 70* | 16 | nt | 38 | 71*
Cc1cc(NC(=O)CCN2C(=O)/C(=C/c3ccccc3Cl)SC2=S)no1 | 0 | 18 | 4 | -2 | 7 | 0 | nt | nt
C=CC[C@@H](CC(=O)N[C@H](CO)Cc1ccccc1)C(=O)NC[C@H](OC(=O)[C@@H](CC=C)Cc1ccc(F)cc1)c1ccccc1 | 6 | -1 | -6 | 59* | 5 | 0 | 55* | 62*
CC(Oc1ccccc1)C(=O)Nc1nc(-c2ccncc2)cs1 (centres undefined) | 4 | 14 | -3 | 26 | 6 | 0 | nt | nt
O=C(c1ccccn1)N1CCCC(N2CCN(c3cccc(C(F)(F)F)c3)CC2)C1 (centres undefined) | -37 | -4 | -1 | 1 | 0 | 0 | nt | nt
COc1ccc2ncn(-c3ccccc3)c2c1 | -9 | -13 | -20 | 63* | 0 | 1 | 50* | 42*
COc1ccc(CCNC(=O)/C(C#N)=C2\N=C(NC(=O)c3ccco3)c3ccccc32)cc1 | -10 | 7 | -6 | 52* | 9 | 0 | -13 | nt
CCOC(=O)/C(=C\Nc1ccccc1C(F)(F)F)Sc1ncc(C(F)(F)F)cc1Cl | -17 | -11 | 9 | -3 | 0 | 0 | nt | nt
